# Test results taken from PubChem BioAssay (EPA / NIEHS).
# Results filed as inconclusive are left out. Activity calls are given as the source filed them. How the source made its calls, unless noted: active means hit-call score of the fitted dose curve at least 0.9, where 1 is the maximum; inactive means score below 0.9.
# Assays:
# [1] = biological target: human CYP19A1, CYP19A1 (gene 1588) (UniProt P11511); assay: NVS_ADME_hCYP19A1: NovaScreen (NVS) CYP450-related Enzyme Activity (ADME) Assay for human CYP19A1 (AID 2283098; active means hit-call score of the fitted dose curve at least 0.9, where 1 is the maximum;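 on AC50: potency for inhibitors seen as loss of fluorescent enzyme signal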)
# Method in brief: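 Recombinant enzyme in a cell-free format, read 0.5 h after dosing by fluorescence from a fluorogenic substrate. Loss of signal was fitted against acetonitrile as baseline. Primary screen in duplicate at 10 uM, actives then tested in concentration series.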
# [2] = read-out: Monocyte Chemoattractant Protein-1 (MCP1), CCL2 (gene 6347); assay: BSK_SAg_MCP1: BioMAP Diversity Plus: SAg Assay for Monocyte Chemoattractant Protein-1 (MCP1) Biomarker Activity (AID 2283090); settings: primary human HUVEC with PBMC; actives raise or lower the signal
# Method in brief: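 MCP-1 levels in the endothelial–PBMC SAg co-culture were quantified by ELISA at 24 h post-dosing; both increases and decreases versus DMSO scored. Cytotoxicity monitored by SRB total protein in parallel cultures.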
# [3] = read-out: E-selectin (Homo sapiens) (UniProt P16581); assay: BSK_SAg_Eselectin: BioMAP Diversity Plus: SAg Assay for Eselectin Biomarker Activity (AID 2283091); settings: primary human HUVEC with PBMC; actives raise or lower the signal
# Method in brief: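 Endpoint values derive from bidirectional fitting relative to DMSO, using ELISA-measured E-selectin in a human vascular co-culture (umbilical vein endothelium plus PBMC) sampled 24 h after dosing.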
# [4] = read-out: Monokine induced gamma interferon (MIG), CXCL9 (gene 4283); assay: BSK_SAg_MIG: BioMAP Diversity Plus: SAg Assay for Monokine induced gamma interferon (MIG) Biomarker Activity (AID 2283092); settings: primary human HUVEC with PBMC; actives raise or lower the signal
# Method in brief: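 ELISA readout of MIG/CXCL9; primary human umbilical vein endothelial cells co-cultured with peripheral blood mononuclear cells; 24 h post-dose; gain/loss fit vs DMSO baseline.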
# [5] = BSK_SAg_PBMCCytotoxicity: PBMC Cytotoxicity Assessment in the BioMAP Diversity Plus: SAg Assay (AID 2283093); settings: primary human HUVEC with PBMC;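 further: PBMC viability measured as Alamar Blue reduction fluorescence at 546/580 nm; fitted both ways against DMSO so a hit may be loss or gain of signal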;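 on AC50: PBMC superantigen activated with SEB plus TSST-1 one hour after compound addition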
# Method in brief: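 HUVEC/PBMC co-culture; PBMC exposed to chemical 1 h before SEB and TSST-1 activation (20 ng/mL each), incubated 90 h, then Alamar Blue 6 h, fluorescence 546/580 nm. Bidirectional fit versus DMSO baseline.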
# [6] = BSK_SAg_Proliferation: Cell Proliferation Assessment in the BioMAP Diversity Plus: SAg Assay (AID 2283095); settings: primary human HUVEC with PBMC;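 further: relative cell number as total protein by SRB absorbance in sub-confluent culture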
# Method in brief: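 Cells (endothelium plus PBMC, human primary) were dosed with chemical, cultured 96 h, fixed in 10% TCA and stained with 0.1% SRB. Absorbance at 560 nm gave relative protein, fitted bidirectionally relative to DMSO.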
# [7] = BSK_SAg_SRB: Viability Assessment in the BioMAP Diversity Plus: SAg Assay (AID 2283096); settings: primary human HUVEC with PBMC;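 further: cells read one day after compound addition; hits may be either gain or loss of signal compared with DMSO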
# Method in brief: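 Human umbilical vein endothelial cells co-cultured with PBMC, read 24 h after compound dosing. Total protein measured by sulforhodamine B staining (0.1% SRB after 10% TCA fixation, absorbance 560 nm); bidirectional fit versus DMSO baseline.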
# [8] = biological target: human CYP1A1, CYP1A1 (gene 1543) (UniProt P04798); assay: NVS_ADME_hCYP1A1: NovaScreen (NVS) CYP450-related Enzyme Activity (ADME) Assay for human CYP1A1 (AID 2283100; active means hit-call score of the fitted dose curve at least 0.9, where 1 is the maximum)
# Method in brief: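 Inhibition of recombinant CYP1A1 turnover was assessed fluorometrically in a biochemical format 1 h after compound exposure. Testing began at 10 uM in duplicate and progressed to concentration series reaching 20 uM, with on-plate positive and negative controls.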
# human CYP19A1, CYP19A1 (gene 1588), sequence (P11511 whole entry, looked up): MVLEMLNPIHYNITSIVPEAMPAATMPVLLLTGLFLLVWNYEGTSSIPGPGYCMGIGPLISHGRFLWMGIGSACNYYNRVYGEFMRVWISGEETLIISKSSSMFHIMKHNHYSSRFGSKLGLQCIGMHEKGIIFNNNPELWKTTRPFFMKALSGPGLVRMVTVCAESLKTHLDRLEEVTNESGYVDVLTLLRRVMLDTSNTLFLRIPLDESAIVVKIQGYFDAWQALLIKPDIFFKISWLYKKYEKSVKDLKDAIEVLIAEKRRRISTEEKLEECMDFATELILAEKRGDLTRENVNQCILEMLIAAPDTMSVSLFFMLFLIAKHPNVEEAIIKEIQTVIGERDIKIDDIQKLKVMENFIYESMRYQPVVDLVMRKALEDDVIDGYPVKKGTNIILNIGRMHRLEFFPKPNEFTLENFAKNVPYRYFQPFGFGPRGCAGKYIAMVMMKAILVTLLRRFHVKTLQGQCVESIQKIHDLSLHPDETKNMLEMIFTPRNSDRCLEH
# E-selectin (Homo sapiens), sequence (P16581 whole entry, looked up): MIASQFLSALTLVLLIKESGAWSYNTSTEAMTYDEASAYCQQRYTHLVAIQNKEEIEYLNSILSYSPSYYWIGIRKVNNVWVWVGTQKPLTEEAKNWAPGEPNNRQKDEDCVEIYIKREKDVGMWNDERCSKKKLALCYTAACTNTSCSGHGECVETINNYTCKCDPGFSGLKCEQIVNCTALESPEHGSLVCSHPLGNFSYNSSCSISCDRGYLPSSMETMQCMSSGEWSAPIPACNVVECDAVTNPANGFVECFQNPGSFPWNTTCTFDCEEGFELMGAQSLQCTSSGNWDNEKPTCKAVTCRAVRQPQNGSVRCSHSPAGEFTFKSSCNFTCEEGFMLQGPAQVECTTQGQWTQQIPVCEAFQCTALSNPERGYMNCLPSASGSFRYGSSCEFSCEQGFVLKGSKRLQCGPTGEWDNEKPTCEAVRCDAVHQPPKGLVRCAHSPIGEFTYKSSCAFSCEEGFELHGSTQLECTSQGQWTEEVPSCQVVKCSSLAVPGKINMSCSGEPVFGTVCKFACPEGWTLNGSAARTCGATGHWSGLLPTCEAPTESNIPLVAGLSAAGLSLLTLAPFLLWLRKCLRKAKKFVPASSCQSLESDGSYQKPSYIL
# human CYP1A1, CYP1A1 (gene 1543), sequence (P04798 whole entry, looked up): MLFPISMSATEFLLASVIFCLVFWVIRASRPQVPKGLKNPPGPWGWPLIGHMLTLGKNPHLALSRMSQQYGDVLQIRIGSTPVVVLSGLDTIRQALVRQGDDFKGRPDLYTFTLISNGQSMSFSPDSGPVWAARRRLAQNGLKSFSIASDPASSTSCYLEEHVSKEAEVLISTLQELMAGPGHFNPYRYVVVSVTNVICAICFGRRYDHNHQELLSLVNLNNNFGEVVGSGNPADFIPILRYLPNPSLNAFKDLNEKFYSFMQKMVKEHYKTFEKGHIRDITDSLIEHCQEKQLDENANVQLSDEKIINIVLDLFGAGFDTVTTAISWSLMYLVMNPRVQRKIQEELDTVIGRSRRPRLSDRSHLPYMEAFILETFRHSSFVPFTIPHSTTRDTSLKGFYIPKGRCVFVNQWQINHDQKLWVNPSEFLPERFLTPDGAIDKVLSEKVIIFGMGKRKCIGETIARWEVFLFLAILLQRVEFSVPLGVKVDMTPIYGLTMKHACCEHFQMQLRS
smiles,measurement,setting,value
c1ccc2cc3c(ccc4ccccc43)cc2c1,outcome,[1],inactive
C=C(C)C(=O)OCCC(F)(F)C(F)(F)C(F)(F)C(F)(F)C(F)(F)C(F)(F)F,outcome,[1],inactive
CCCOc1sc(C(=O)N2CCC(c3cc(CN)ccc3F)CC2)c(C)c1Br,AC50,[2],8.39 µM (active)
same,AC50,[3],6.75 µM (active)
same,AC50,[4],11.9 µM (active)
same,AC50,[5],6.22 µM (active)
same,AC50,[6],5.11 µM (active)
same,AC50,[7],6.68 µM (active)
same,outcome,[8],inactive
CCOC(=O)CC(O)(CC(=O)OCC)C(=O)OCC,outcome,[2],inactive
same,outcome,[3],inactive
same,outcome,[4],inactive
same,outcome,[5],inactive
same,outcome,[6],inactive
same,outcome,[7],inactive
COCC(C)O (stereo not given),outcome,[2],inactive
same,outcome,[3],inactive
same,outcome,[4],inactive
same,outcome,[5],inactive
same,outcome,[6],inactive
same,outcome,[7],inactive
CN1CCC[C@H]1c1cccnc1,outcome,[2],inactive
same,outcome,[3],inactive
same,outcome,[4],inactive
same,outcome,[5],inactive
same,outcome,[6],inactive
same,outcome,[7],inactive
FC(F)(I)C(F)(F)C(F)(F)C(F)(F)C(F)(F)C(F)(F)I,AC50,[4],54.9 µM (active) [middle of 5 runs]
same,AC50,[7],28.1 µM (active) [middle of 5 runs]
CC[C@H](c1ccc(O)cc1)[C@@H](CC)c1ccc(O)cc1,AC50,[2],23.9 µM (active)
same,AC50,[3],17.9 µM (active)
same,AC50,[4],32.6 µM (active)
same,AC50,[5],31.1 µM (active)
same,AC50,[6],19.2 µM (active)
same,AC50,[7],31.4 µM (active)
same,AC50,[1],1.77 µM (active)
COCC(C)OCC(C)O (stereo not given),outcome,[2],inactive
same,outcome,[3],inactive
same,outcome,[4],inactive
same,outcome,[5],inactive
same,outcome,[6],inactive
same,outcome,[7],inactive
same,outcome,[1],inactive
ClC1=C(Cl)C(Cl)(Cl)C(Cl)=C1Cl,AC50,[2],10.6 µM (active)
same,AC50,[3],8.69 µM (active)
same,AC50,[4],13.8 µM (active)
same,AC50,[5],10.4 µM (active)
same,AC50,[6],5.78 µM (active)
same,AC50,[7],9.48 µM (active)
CC(C)CCCCCCOC(=O)CCCCC(=O)OCCCCCCC(C)C,outcome,[2],inactive
same,outcome,[3],inactive
same,outcome,[4],inactive
same,outcome,[5],inactive
same,outcome,[6],inactive
same,outcome,[7],inactive
